HT1080 IDH1KD tx = HT-1080 IDH1 knockdown cell toxicity (counter line) | Potency, µM (doses to about 46.1 µM), inactives show top-dose activity, negative = toxicity, usual class: cytotoxic | hit rate 2% among 360,000 | HT-1080 IDH1 knockdown viability, ATP luminescence, 48 h | AID 686971;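 further: potency means the concentration at half of the fitted maximal effect; 0% = DMSO wells and -100% = cell-free medium wells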
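Using the IDH1-knockdown HT-1080 line run in the same batch and compound series as the NT line, viability after 48 h at 37 °C was determined by CellTiter-Glo luminescence and expressed as % activity.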
TDP1 cell noCPT = qHTS for Inhibitors of human tyrosyl-DNA phosphodiesterase 1 (TDP1): qHTS in cells in absence of CPT; DT40 Tdp1-/- hTDP1 cells, no CPT, ATP luminescence, 48 h; Potency, µM (highest dose often 46.2 µM), inactives show top-dose activity change, negative = growth inhibition, usual class: inhibitors; hit rate 15% among 420,000; AID 686978, 2013; further: potency means the concentration at half of the fitted maximal effect; nearly all actives have a fitted effect of over 55% in size
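Growth kinetics read by CellTiter-Glo luminescence after ≥48 hr at 37 °C. Cells: DT40 Tdp1-/- stably carrying human TDP1, 400 per well, compound exposure in the absence of CPT (DMSO vehicle).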
IL-1B inflam inh = blocks inflammasome-driven IL-1 beta release; THP-1 LPS/ATP IL-1B secretion, AlphaLISA, 16 h; active compounds read low; activity change, % at 57.5 µM; hit rate 4.7% among 360,000; AID 743279; in the data active means activity change below about -50%; inconclusive means mostly about -30% to -49%
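Secreted IL-1B measured by AlphaLISA bead assay after 16 h compound exposure of THP-1 cells; compounds (final up to 57.5 uM) added 1 h before LPS (250 ng/mL) and ATP (1.25 mM) stimulation; lower signal means less secretion.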
ALOX12 inh = blocks human arachidonate 12S-lipoxygenase; Potency, µM (highest dose often 108 µM), for inactives: at the top dose activity change, negative = inhibition, most hits filed as inhibitors; hit rate 1.1% among 580,000; AID 1671190; purified 12hLO, xylenol orange hydroperoxide absorbance; further: potency means the concentration at half of the fitted maximal effect
Target sequence (P18054 whole entry, looked up): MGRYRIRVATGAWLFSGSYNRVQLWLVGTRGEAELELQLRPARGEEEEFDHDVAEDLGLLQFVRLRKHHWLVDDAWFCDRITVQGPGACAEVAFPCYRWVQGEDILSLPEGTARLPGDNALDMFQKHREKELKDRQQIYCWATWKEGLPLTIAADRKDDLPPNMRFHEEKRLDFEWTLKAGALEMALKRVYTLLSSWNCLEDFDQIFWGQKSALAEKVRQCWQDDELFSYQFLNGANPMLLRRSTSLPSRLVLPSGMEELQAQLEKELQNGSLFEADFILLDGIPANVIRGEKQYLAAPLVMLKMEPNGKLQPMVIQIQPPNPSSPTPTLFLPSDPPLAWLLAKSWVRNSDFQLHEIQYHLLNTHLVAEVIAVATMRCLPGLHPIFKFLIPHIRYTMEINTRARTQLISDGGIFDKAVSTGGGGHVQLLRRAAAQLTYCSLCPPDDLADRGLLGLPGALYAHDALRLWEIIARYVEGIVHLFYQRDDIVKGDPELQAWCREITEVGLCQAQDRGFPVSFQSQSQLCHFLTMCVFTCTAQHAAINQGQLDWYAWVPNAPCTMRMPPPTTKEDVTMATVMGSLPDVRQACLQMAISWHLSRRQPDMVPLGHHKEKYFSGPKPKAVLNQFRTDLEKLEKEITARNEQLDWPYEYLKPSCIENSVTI
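Purified human 12hLO (150 nM final) in 25 mM Hepes, 0.01% Triton X-100, pH 7.0 was preincubated 15 min at room temperature with compound. Then 40 uM arachidonic acid was added, 30 min. Hydroperoxide was read by Fe-XO absorbance ratio 573/405 nm.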
TDP1 cell CPT = DT40-hTDP1 cell growth loss with CPT. chicken DT40 Tdp1-/-;hTDP1 cells + 20 nM CPT, ATP luminescence, 48 h. Potency, µM (top dose mostly 46.2 µM), for inactives: at the highest dose activity change, negative = growth inhibition, most hits filed as inhibitors. hit rate 12% among 420,000. AID 686979; further: potency means the concentration at half of the fitted maximal effect; nearly all actives have a fitted effect of over 55% in size
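Chicken DT40 Tdp1-/- cells stably complemented with human TDP1 were seeded at 400 cells/well in medium containing 20 nM camptothecin, exposed to pin-transferred compounds, and grown at 37 °C for at least 48 hr. Viability was read as ATP luminescence.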
HT1080-NT tox = kills 2HG-producing HT-1080-NT fibrosarcoma cells; hit rate 1.6% among 360,000; Potency, µM (highest dose often 46.1 µM), inactives show top-dose activity, negative = less viability, hits mostly cytotoxic; HT-1080-NT fibrosarcoma viability, CellTiter-Glo ATP luminescence, 48 h;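 further: NT is the 2HG producing partner of a matched IDH1 knockdown line; potency means the concentration at half of the fitted maximal effect; 0% = DMSO-treated cells and -100% = media-only wells without cells; nearly all actives have a fitted effect of over 55% in size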
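HT-1080-NT; 750 cells/well; 5% FBS RPMI; 48 h compound, 37 degrees C; CellTiter-Glo luminescence; curve fitting and curve-class assignment.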
* = called active by the depositor; ? = inconclusive; · = no result shown; [ ] = dose if it differs, or a comment. This excerpt belongs to a sample that is enriched for hits. Unless noted, the call rests on the fitted dose curve; in most records, active means well fitted curve in the direction sought with a large enough effect; inconclusive means small, poorly fitted or top-dose-only effect, or another doubt; inactive means no such curve, though single readings can be large; an effect the other way counts as inactive or inconclusive. Unless noted, on the % scale 0 is the no-effect control and ±100 the full control effect.

SMILES | HT1080 IDH1KD tx | TDP1 cell noCPT | IL-1B inflam inh | ALOX12 inh | TDP1 cell CPT | HT1080-NT tox
CCCNC(=O)c1onc(CSc2cccc(OC)c2)c1C(=O)NCCC | 11.9% | -23.0% | 7.9 | -30.6% | -22.7% | -1.3%
O=[S+]1([O-])NC2(CCN(CC3CCCCC3)CC2)COc2ccccc21 | · | · | · | 2.8%[6.33 µM] | · | ·
O=C(c1cn(-c2ccc(Cl)cc2)nn1)N1CCc2ccccc2C1 | · | · | · | 7.9% | · | ·
Fc1ccc(-c2ccc3c(c2)C2CC3CCN2Cc2ccc3c(c2)OCO3)cc1 (stereo unspecified) | -10.9% | 16.4µM* | 14.9 | -11.2% | ? | -9.3%
O=C(c1ccccc1)[C@@H]1[C@@H](C(=O)c2ccc(F)cc2)[C@@]2(C(=O)Nc3ccccc32)[C@H]2c3ccccc3C=CN12 | -14.0% | 14.6µM* | ? | ? | 23.1µM* | -1.3%
Cc1ccc(C(=S)NCS(=O)(=O)c2ccc(C)cc2)cc1 | ? | 13µM* | -3.3 | ? | 13µM* | ?
O=C(Oc1cccc2cccnc12)c1ccc2c(c1)OCCO2 | ? | 1.03µM* | -5.1 | -13.0% | 0.651µM* | 23.1µM*
O=C(CN(Cc1cccs1)S(=O)(=O)c1ccc(S(=O)(=O)NC2CCCCC2)cc1)Nc1ccccc1 | -25.5% | 18.4µM* | -15.8 | 5.9% | 20.6µM* | -9.1%
COC(=O)CCCCCN1C(=O)NC(c2ccccc2)C(C(=O)OCc2ccccc2)=C1C (stereo unspecified) | -2.7% | 16.4µM* | 49.7 | -5.2% | 20.6µM* | -19.4%
COc1ccc(N(C)S(=O)(=O)c2cccc(C(=O)Nc3ccc(N4CCOCC4)cc3)c2)cc1 | -27.4% | 23.1µM* | -13.3 | -19.6% | 18.4µM* | -7.8%
CCOc1ccccc1N1CCN(C2=C(NS(=O)(=O)c3cccs3)C(=O)c3ccccc3C2=O)CC1 | ? | 25.9µM* | -29.0 | -0.5% | ? | ?
C#Cc1cccc(NC(=O)c2ccc(OCC=C)cc2)c1 | · | · | · | -57.0% | · | ·
O=C(NCc1ccco1)c1ccc(-c2ccc(F)c(F)c2)c2ccoc12 | -21.6% | 18.4µM* | -15.8 | -6.0% | ? | -19.6%
CCOC(=O)C1CCN(C(=O)c2cc3ccc4ccc(C)[nH]c4c3n2)CC1 | · | 20.6µM* | · | -8.7% | 18.4µM* | ·
Cc1ccc2ccc3cc(C(=O)N4CCN(c5ccccc5F)CC4)nc3c2[nH]1 | · | 16.4µM* | · | -6.8% | ? | ·
O=C(c1cnccn1)N1CCc2onc(C(c3ccccc3)c3ccccc3)c2C1 | · | · | · | 24.0% | · | ·
CCN1CCCc2cc(CN(CCN3CCOCC3)C(=S)Nc3ccc(OC)c(Cl)c3)ccc21 | -2.5% | 9.2µM* | 0.0 | -21.1% | ? | 0.4%
C/C(=N\NC(=S)Nc1ccccc1C)C1Cc2ccccc2C(=O)O1 (stereo unspecified) | -19.6% | 6.51µM* | 0.8 | ? | ? | -9.5%
O=C1CC(c2ccccc2)N(C(=O)C2CC2)CCCN(S(=O)(=O)Cc2ccccc2)CCN1 (stereo unspecified) | · | · | · | 24.0% | · | ·
COc1ccc(/C(C)=N/Nc2nc3ccccc3nc2C)cc1OC | ? | ? | 8.4 | ? | ? | -18.6%
CCCCSc1nnc2c(n1)OC(c1ccc(Br)s1)Nc1ccccc1-2 (stereo unspecified) | · | 18.4µM* | · | ? | ? | ·
Cc1cc(C)nc(NC(=O)CSc2nccc(C)n2)n1 | 29.8% | -8.3% | 6.1 | -5.1% | -2.9% | 4.6%
O=C(NCc1ccncc1)c1cc(-c2ccc(F)cc2)nc2ccccc12 | · | · | · | 3.9% | · | ·
Cc1ccc2c(=O)cc(C(=O)Nc3ccc(S(=O)(=O)N4CCCC(C)C4)cc3)oc2c1C (stereo unspecified) | · | ? | · | 9.7% | ? | ·
